Measured values: PubChem BioAssay (NCI)
Compounds without any hit were thinned out: in the full panel of roughly 79,000, 15% have a hit. Activity calls are given as the source filed them. No stated cut-off is given here; in the data, active means growth inhibition above about 70%; inactive means the rest.

Test: NCI Yeast Anticancer Drug Screen. Data for the wt1 strain (AID 149);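 further: 0% = growth of vehicle-treated wt1 cultures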
Conditions: S. cerevisiae wt1 strain (SPY 50644) growth inhibition; at 33.0 µM; hits give high values
Outline: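 Yeast wt1 strain exposed to compounds; growth inhibition measured relative to vehicle-treated controls.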

SMILES	growth inhibition
CCC/C(Cl)=N\OC(=O)Nc1cccc(C(F)(F)F)c1	2% (inactive)
[O-][n+]1c2ccc(O)cc2nc2ccc(Cl)cc21	34% (inactive)
Clc1ccccc1C1OC1c1ccccc1Cl (stereo not given)	-52% (inactive)
c1ccc2c(c1)c1ncccc1c1nccnc21	12% (inactive)
CC(=O)Nc1ccc2c(c1)C(=Nc1ccc(C(=O)O)cc1)c1ccccc1-2	13% (inactive)
COc1ccc(OC)c2cc3ccccc3cc12	-8% (inactive)
COc1cc(C2c3cc4c(cc3OC(NNc3ccccc3)C2C)OCO4)cc(OC)c1OC (stereo not given)	74% (active)
O=C1c2cc([N+](=O)[O-])ccc2-c2cccc(F)c21	10% (inactive)
CCCCCCCCCCCC(=O)N(C)C	-14% (inactive)
CCCCCCCCCCCC1=C(O)C(=O)C=C(O)C1=O	94% (active)
Cc1ccc(CSC(N)=Nc2ccccc2)cc1C	4% (inactive)
CCCCCCCCCCC1CCC(=O)O1 (stereo not given)	3% (inactive)
O=[N+]([O-])c1cc(CCl)ccc1CCl	93% (active)
Nc1ccc2c(c1)C(=O)c1cccc(N)c1C2=O	49% (inactive)
CCCCCCCCCCNC(=O)OCC	4% (inactive)
CC1=C(C)Cc2c(O)ccc(O)c2C1	-3% (inactive)
COc1ccc2c(c1)C(=O)c1ccccc1C2	6% (inactive)
CCC(=O)OCCn1c2nc(=O)[nH]c(=O)c-2nc2cc(C)c(C)cc21	7% (inactive)
O=C(OCCN1CCCCCC1)C(c1ccsc1)C1CCCCC1 (stereo not given)	19% (inactive)
Oc1c(Br)cc(Br)cc1C1CCCCC1	97% (active)
